SMILES strings stand for the structures.

In this assay the test system is Plasmodium falciparum. Put plainly: GSK_TCMDC: Inhibition of Plasmodium falciparum 3D7 in whole red blood cells, using parasite LDH activity as an index of growth. Test compounds present at 2uM. It counts as functional.
As usually defined, the Inhibition is how much of the control response was suppressed. Higher therefore signals a response far below the control. In turn, `CS(=O)(=O)c1ccc(CNCc2ccc(-c3cccc(-c4nc5cc(F)ccc5[nH]4)c3)cc2)cc1.O=C(O)C(F)(F)F` displayed an Inhibition of 100%. In turn, `Cc1cc2c(cc1C(F)(F)F)N(C(=O)Nc1cccc(C(=O)NC3CCN(Cc4ccccc4)CC3)c1)CC2` displayed an Inhibition of 91%.

In turn, `COc1ccc2ncc(F)c(CCN3CCC(NCc4ccc5c(c4)CCO5)CC3)c2n1.Cl` yielded an Inhibition of 100%. Under `COc1ccc(C2C(C(=O)Nc3ccc(C)cc3Br)c3ccccc3C(=O)N2C)cc1` (stereo not given) stands 96%; under `O=C(NC(c1ccc(Cl)cc1)c1ccc2cccnc2c1O)c1ccccc1` (stereo not given), 87%; under `CCOC(=O)c1ccc(NC(=O)Nc2cccc(-c3ccc(-c4nc5cc(C(F)(F)F)ccc5[nH]4)cc3)c2)cc1`, 100%.

In turn, `CN(C)CCNC(=O)c1csc(Nc2ccc(Cl)c(Cl)c2)n1` came in with an Inhibition of 100%. Under `Cl.O=S(=O)(c1cccc(F)c1)c1ccc(Nc2ncnc3cc(Br)sc23)cc1Cl` stands 86%. Under `Clc1ccc(/N=C(/NCCCCCCCN/C(=N\c2ccc(Cl)cc2)Nc2ccc(Cl)cc2)Nc2ccc(Cl)cc2)cc1` stands 100%; under `CCCCCCOc1ccc(C(=O)NCCCC2CCN(CCCCCNC(=O)C=Cc3ccc(Cl)c(Cl)c3)CC2)cc1`, 94%. In the case of `Cl.N=C(N)Nc1ccc(OCCCCCOc2ccc(NC(=N)N)cc2)cc1` it was 99%.

The molecule `COc1ccc(CNCc2ccccc2)cc1-c1ccc(S(=O)(=O)NCCN2CCCC2)cc1.O=C(O)C(F)(F)F` came in with an Inhibition of 96%.

Turning to `OC1=C2C(=Nc3ccccc3SC2c2ccccc2)c2ccccc21` (stereo not given), the Inhibition is listed as 86%.

The molecule `COc1ccc2[nH]c(C)cc(=NN=Cc3ccccc3Cl)c2c1` registered an Inhibition of 100%. In the case of `O=C(O)C(F)(F)F.OCC1CCN(Cc2ccc(-c3ccc(-c4nc5ccccc5[nH]4)cc3)cc2)CC1` it was 100%; in that of `CC(C)C1=C[C@H]2C[C@]3(C4OCCO4)[C@@H]4CC[C@@H](C)[C@H]4C[C@@]2(C(=O)OCC2COCO2)[C@]13C(=O)OC(c1ccccc1)c1ccccc1` (stereo not given in full), 92%.

Molecule `O=C(Cc1ccc(NC(=O)c2ccc(O)c(-c3ccc(Cl)c(Cl)c3)c2)cc1)NCCc1ccc(Cl)c(Cl)c1` showed an Inhibition of 99%. In the case of `CNCc1ccc(-c2ccc3ccnc(N)c3c2)cc1` it was 94%.

In turn, `COc1ccc(-c2cccc(NC(=O)c3cccc(C#N)c3)c2)cc1CN1CCNCC1.O=C(O)C(F)(F)F` gave an Inhibition of 100%.

As to `c1ccc2c(CNc3nc(NCC4CCCCC4)nc4[nH]cnc34)cccc2c1`, the Inhibition is listed as 89%. In the case of `Cc1ccc(-c2nc3cc(C(=O)NC4CCC(N5CCCc6ccc(C#N)cc6C5)CC4)ccc3[nH]2)cc1` (stereo not given) it was 100%; in that of `Cc1ccc(-c2cc(C(=O)Nc3ccc(S(=O)(=O)N4CCCC(C)C4)cc3)[nH]n2)c(O)c1` (stereo not given), 100%.

With `Oc1ccc(Br)cc1-c1nc2ccc(Cl)cc2nc1-c1cc(Br)ccc1O`, the Inhibition is reported as 100%. Molecule `COc1cc(F)c2ncc(Cl)c(C(O)CN3CCC(NC(=O)c4ccc5c(c4)NC(=O)CS5)CC3)c2c1.Cl` (stereo not given) showed an Inhibition of 98%. `O=C(Nc1cccc(C(F)(F)F)c1)c1cccc(S(=O)(=O)NCC2CCCN2CC2CCCCC2)c1.O=C(O)C(F)(F)F` (stereo not given) yielded an Inhibition of 97%. Under `CN(C)CCCNCc1ccc(-c2ccc(F)c(Cl)c2)o1.Cl` stands 93%; under `COc1cc(C(=O)N2CCN(C(C)C)CC2)ccc1CN(C)CCCCN1CCN(c2cccc(Cl)c2Cl)CC1.Cl`, 100%; under `O=C(Nc1ccc(Cn2nc(Cl)c(N3CCCNCC3)cc2=O)cc1)c1ccc(-c2ccccc2)cc1.O=C(O)C(F)(F)F`, 87%.

Turning to `CCc1cc(=O)[nH]c(-n2nc(C)cc2NC(=O)CC(c2ccccc2)c2ccccc2)n1`, the Inhibition is reported as 92%. Under `Cc1nc(NC(=N)N)nc2cc3c(cc12)CCC3.Cl` stands 90%; under `Cn1cc(C2CCN(CCCCNC(=O)c3ccc(-c4ccc(C(F)(F)F)cc4)c(CO)c3)CC2)c2ccccc21`, 88%; under `Cc1[nH]c(C)c(-c2ccc(Nc3ccc(C(F)(F)F)cn3)cc2)c(=O)c1Br`, 99%. In the case of `CC1CN(c2cnn(C/C=C/c3ccc(NC(=O)c4ccc([N+](=O)[O-])cc4)cc3)c(=O)c2Cl)CC(C)N1.O=C(O)C(F)(F)F` (stereo not given) it was 96%.

Consider `Cc1ccc(S(=O)(=O)n2cc(-c3ccnc(N)c3)c3cc(Br)cnc32)cc1`, for which the Inhibition is 98%. Under `CN1CCN(Cc2cccc(-c3ccc4c(Nc5ccc(Oc6cccnc6)cc5)ccnc4c3)c2)CC1` stands 100%. Under `Cc1cc2c(cc1C(F)(F)F)N(C(=O)Nc1cc(C(=O)NCCN(C)C)cc(C(F)(F)F)c1)CC2` stands 100%; under `O=C(NCCc1ccc(F)cc1)c1ccc(N2CCN(c3ccncc3)CC2)nc1.O=C(O)C(F)(F)F`, 88%. In the case of `Cc1cccc2nc(-c3ccc(-c4cccc(NCc5cn6cccnc6n5)c4)cc3)[nH]c12` it was 94%.

Molecule `Cn1cc(C2CCN(CCCCNC(=O)c3sc(-c4ccc(C(F)(F)F)cc4)nc3CO)CC2)c2ccccc21` yielded an Inhibition of 95%. Under `Oc1cc(Nc2ccnc3cc(I)ccc23)c(F)cc1Cl` stands 92%.

The values are drawn from ChEMBL document CHEMBL1157539, “Thousands of chemical starting points for antimalarial lead identification” (Nature, 2010).
